Experimental data taken from PubChem BioAssay AID652257 (The Scripps Research Institute Molecular Screening Center, 2013).
The whole screen tested about 370,000 compounds, of which about 4,800 (1.3%) were called active. The sample holds actives, similar compounds and a random draw of the others, so the mix is not that of the screen. Values without a mark were called inactive.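 How the source made its calls: active means inhibition above about 21% made by adding two undisclosed values (limit read from the data); inactive means the rest.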

These compounds were tested against Protein arginine N-methyltransferase 1 (Homo sapiens) (UniProt Q99873) (assay: PRMT1 methyltransferase inhibitors, primary screen, biochemical, fluorescence polarization (AID 652257)). Conditions: recombinant PRMT1, activity-based probe fluorescence polarization; at 2.79 µM; active compounds read high.
Protein arginine N-methyltransferase 1 (Homo sapiens), sequence (Q99873 whole entry, looked up): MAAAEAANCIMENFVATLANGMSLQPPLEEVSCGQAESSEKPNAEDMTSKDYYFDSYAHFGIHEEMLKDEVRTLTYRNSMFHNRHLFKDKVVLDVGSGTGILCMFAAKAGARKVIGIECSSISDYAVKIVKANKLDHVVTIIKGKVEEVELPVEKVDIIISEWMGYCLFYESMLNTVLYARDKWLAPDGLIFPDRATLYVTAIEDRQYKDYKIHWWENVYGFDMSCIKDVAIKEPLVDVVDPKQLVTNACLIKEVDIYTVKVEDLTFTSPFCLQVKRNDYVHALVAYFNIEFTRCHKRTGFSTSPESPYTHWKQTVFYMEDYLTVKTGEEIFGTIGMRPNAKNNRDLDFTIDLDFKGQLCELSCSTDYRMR

Compound | inhibition
O=C(O)c1c(NC(=O)N2CCCC2)sc2c1CCCC2 | 4.25%
Cc1ccc(Cn2cc(CN3[C@@H](CC(C)C)COc4ccc(Cl)cc4S3(=O)=O)nn2)cc1 | -3.14%
CCCC(=O)NC(Nc1ccccc1OC)C(Cl)(Cl)Cl (centres undefined) | 1.36%
Brc1ccccc1C1N=C(c2ccccc2)NO1 (centres undefined) | 3.27%
COC(=O)c1cc(C(=O)OC)cc(N2C(=O)CC(N3CCN(c4ccccc4)CC3)C2=O)c1 (centres undefined) | 3.3%
Oc1ccc2ccc3cccc[n+]3c2c1 | 187% (active)
Cn1c(C(=O)NCCCN2CCCCC2)cc2sccc21 | -0.77%
Cc1c(C#N)c(NC(=O)c2ccccc2)n(Cc2ccccc2)c1C | -3.16%
CN=C(c1ccccc1)c1c(C)cccc1C | -2.83%
CSc1c(SCc2ccccc2)cnn(Cc2ccccc2)c1=O | 42.6% (active)
O=C1Nc2ccccc2C1=NN=Cc1ccco1 | -4.47%
Cc1nnc(SCCCCSc2nnc(C)c(=O)[nH]2)[nH]c1=O | 2.02%
CSc1ncnc2c1ncn2CC(=O)C1CCC2C3CCC4=CC(=O)CCC4(C)C3CCC12C (centres undefined) | 0.25%
CCN(CC)C(=O)c1sc2nc(-c3ccccc3)ccc2c1N | 23.1% (active)
Cc1ccc2c(c1)c1ncnc(N3CCc4ccccc4C3)c1n2C | -0.03%
COc1ccc(/C=C2\CC3(OC(C)=O)CCCN2C3)cc1 (centres undefined) | 1.73%
CCN1CCN(C(=O)N[C@@H](C(=O)N[C@@H]2C(=O)N3C(C(=O)O)=C(CSc4nnnn4C)CS[C@H]23)c2ccc(O)cc2)C(=O)C1=O | 28.5% (active)
CSc1nc(C)cc(SC(C(C)=O)C(=O)Nc2ccccc2)n1 (centres undefined) | 73.7% (active)
CCN(CC(=O)Nc1ccc(OC)cc1)C(=O)c1ccc(Cl)c(S(=O)(=O)N2CCCC2)c1 | -2.9%
O=C(NCc1ccc(F)cc1F)[C@@H]1CCCN1C(=O)[C@@H]1CCCN1C(=O)c1cccc(Cl)c1 | -3.37%
Clc1cccc2c1C1CC2CCN1Cc1ccccc1 (centres undefined) | -1.44%
O=C1/C(=C/c2cccs2)SC(=S)N1C1CCS(=O)(=O)C1 (centres undefined) | 0.87%
COCCNC(=O)C(c1ccc(C)cc1)N(C(=O)CCC(=O)Nc1ccccn1)c1cccc(C)c1 (centres undefined) | -0.11%
CCc1n[nH]c(=S)n1/N=C/c1c[nH]c2ccc(Br)cc12 | 29.8% (active)

Compound | inhibition
COc1cc(/C=C/C(=O)n2cnc3ccccc32)cc(OC)c1OC | 5.15%
CCOc1ccc2[nH]c(=S)sc2c1 | 10.4%
Nc1ccc2[nH]c(=S)sc2c1 | 28.3% (active)
COCCCNC(=O)C[C@H]1C[C@@]2(C(=O)OC)C(=C[C@H](C(C)(C)C)O[C@@H]2C)N(Cc2ccc(Cl)cc2Cl)C1=O | 4.84%
O=C(NC1=CC(=O)c2ccccc2C1=O)c1ccccc1 | 36.9% (active)
Cc1ccccc1CN1C[C@@H]2C[C@@H](c3cn(C)nc3-c3ccccc3)N3CCC[C@@]23C1=O | 67.8% (active)
CC(C)(C)C(=O)NCCCNc1ccc([N+](=O)[O-])cc1 | 9.07%
S=c1[nH]c2ccccc2c2ccccc12 | 13.6%
Cc1cc(=O)[nH]c(=S)[nH]1 | 107% (active)
CN(C)c1ccc(C(CC(=O)O)C(=O)O)cc1 (centres undefined) | 39.2% (active)
CC(C)c1ccc(C2C(C#N)=C(N)Oc3c2oc(CO)cc3=O)cc1 (centres undefined) | 2.64%
Cn1c(=O)c([N+](=O)[O-])c(Oc2ccccc2)c2ccccc21 | 5.71%
CC(NC(=O)c1cc(=O)[nH]c2ccccc12)c1ccc(F)cc1F (centres undefined) | 0.78%
CC(=O)OC12CCCN(C1)/C(=C/c1ccncc1)C2 (centres undefined) | -0.73%
CCC(=O)Nc1ccc2c(c1)C(=O)N(C)[C@H]1CC[C@H](CC(=O)NCCOC)O[C@@H]1CO2 | 5.57%
Cc1ccc(OCC(=O)c2cc(C)n(Cc3ccco3)c2C)c([N+](=O)[O-])n1 | 1.18%
O=C(/C=C/c1cn(-c2ccccc2)nc1-c1ccc2c(c1)OCCO2)NCCCN1CCOCC1 | 3.18%
COc1ccc(Cn2cc(COC(=O)N(C)Cc3ccccc3)nn2)cc1 | -6.72%
CSc1cc(C)[nH]c(=O)n1 | 2.31%
O=C(COc1ccccc1O)NC1CCCC1 | 3.06%
CC1CCN(c2ccc(C(=O)O)cc2NS(=O)(=O)c2ccc(Br)s2)CC1 | -1.42%
CCCCN1CCN(C(=O)c2ccc3c(c2)NC(=O)C(C)(C)O3)CC1 | -4.36%
O=C1C=CC(=O)N1c1ccc(N2CCCCC2)cc1 | 90.5% (active)
c1csc(-c2nnc(SCc3nc4ccccc4[nH]3)o2)c1 | -6.14%

Compound | inhibition
O=C(Nc1ccc(F)cc1)c1cccnc1N1CCOCC1 | 0.36%
COc1ccc(OCCCC(=O)Nc2nnc(C3CCCO3)s2)cc1 (centres undefined) | 2.04%
CCC(C(=O)NCc1cccnc1)n1nc(C)c2sc3ccccc3c2c1=O (centres undefined) | 3.72%
CC(=O)N1CCc2cc(Br)cc(S(=O)(=O)CCC(=O)Nc3c(C)n(C)n(-c4ccccc4)c3=O)c21 | 4.6%
O=C(CN1CCN(c2ccccc2O)CC1)NC(=O)NCc1ccccc1 | -0.8%
S=c1[nH]nc(CSCc2ccc(Cl)cc2Cl)n1-c1ccccc1 | 21.5% (active)
CC(=O)c1ccc(Cc2ncc(C(F)(F)F)cc2Cl)s1 | 1.39%
COC(=O)[C@]12C[C@H](CC(=O)NCc3ccccc3)C(=O)N(Cc3ccccc3)C1=C[C@H](COCc1ccccc1)O[C@@H]2C | 1.65%
O=C(Nc1nc2ccc(Cl)cc2s1)c1cc(-c2ccc(Cl)cc2)nc2ccccc12 | 9%
Cc1cc(C)nc(NC(=S)N2CCN(c3ccc(C(F)(F)F)cn3)CC2)c1 | 7.93%
Cc1ccc(S(=O)(=O)NCCC(c2ccccc2)c2ccccc2)cc1C(=O)O | -5.2%
CCCNC(=O)Nc1ccc2c(c1)C(=O)N(C)[C@H]1CC[C@H](CC(=O)NCC3CCCCC3)O[C@@H]1CO2 | 1.64%
O=C(NCCN1C(=O)S/C(=C\c2cccnc2)C1=O)c1ccc(S(=O)(=O)N2CCCC2)cc1 | 4.69%
COc1ccc(C2CC(=O)n3c(nc4ccccc43)S2)cc1OC (centres undefined) | 0.28%
CC(C)(C)c1ccc(C(CC(=O)O)NS(=O)(=O)Cc2ccccc2)cc1 (centres undefined) | -1.05%
Cc1nc(N)[nH]c(=O)c1Oc1cccc(C(F)(F)F)c1 | -1.54%
N#CCOc1ccc(C2=NO[C@@H]3[C@@H]4C[C@@H]([C@H]5C(=O)N(c6ccc7c(c6)OCO7)C(=O)[C@@H]45)[C@H]23)cc1 | -0.79%
CCOC(=O)[C@]12CCCC=C1N(Cc1ccc(OC)cc1)C(=O)[C@@H]2CC(=O)NCc1cccs1 | 7.82%
COc1ccc(OCC(=O)OCCN(C)C)cc1 | -3.78%
Cc1ccc(SC(C)C(=O)NCc2ccc(F)cc2)cc1 (centres undefined) | -5.15%
Clc1ccc(C(Cn2ccnc2)OCc2ccsc2Cl)c(Cl)c1 (centres undefined) | 1.55%
COc1ccc(S[C@]2(C(=O)N(C)C)CC(=O)N(c3ccc(OC)cc3)[C@@H]2c2ccc(OC)cc2)cc1 | -1.57%
O=C(CNS(=O)(=O)c1ccccc1)NCC(=O)OCc1ccccc1F | 1.67%
O=C(NC1CCCCN(Cc2ccc(Cl)cc2)C1=O)c1ccc(Br)cc1 (centres undefined) | -6.45%

Compound | inhibition
O=C1CCCCC1Sc1ccc(Cl)cc1[N+](=O)[O-] (centres undefined) | 48.8% (active)
C=CS(=O)c1sc(Cl)c(N2CCOCC2)c1[N+](=O)[O-] (centres undefined) | 73.1% (active)
Cc1cccc(C)c1NC(=O)C(c1ccc(C(F)(F)F)cc1)n1c(=O)c(-c2ccco2)nc2ccccc21 (centres undefined) | 23.1% (active)
N#CCC[C@H]1CC[C@]2(CCCN(Cc3ccc(Cl)cc3)C2)O1 | 1.93%
CC(c1c[nH]c2ccccc12)c1c(-c2ccccc2)n(C)c2ccccc12 (centres undefined) | 8.87%
Nc1[nH]c(/C=C2/CCCCC2n2[nH]c(=O)n(-c3ccccc3)c2=O)c(Cc2ccccc2)[n+]1Cc1ccccc1 (centres undefined) | -2.27%
COC(=O)C12C=C3CC(c4ccccc4)=C3C(=O)N1Cc1[nH]c3ccccc3c1C2 (centres undefined) | -2.05%
N#CC1(Nc2ccc3c4c(cccc24)CC3)CCCCC1 | 50.2% (active)
CCC(=O)c1c(CC)c2n3c1=CC[C@H]3CC(Br)C=2 (some centres undefined) | 0.28%
CCC(=O)N(Cc1cc2ccccc2[nH]c1=O)c1ccc(OC)cc1 | 1.11%
COc1ccc(Nc2nc(-c3cccnc3)nc3ccccc23)cn1 | 25.2% (active)
O=C(COC(=O)c1ccccc1C(=O)N1CCN(c2ccccc2)CC1)NCc1ccccc1 | 12.8%
COCCn1c(SCC(=O)Nc2cc(Cl)ccc2OC)nc2c(c1=O)SC(C)C2 (centres undefined) | -2%
O=C(c1ccncc1)N1CC[C@H]2[C@H](CCCN2Cc2ccc(F)cc2)C1 | 0.01%
O=C(O)C1CCN(C(=O)c2cc(F)cc3c2OCOC3)CC1 | -0.21%
Cc1nnc(SCc2cc(=O)[nH]c(N3CCN(Cc4ccccc4)CC3)n2)s1 | -2.63%
O=C(CSc1nnc(-c2ccccn2)n1-c1ccc(Cl)cc1)Nc1ccccc1-c1ccccc1 | 0.72%
Cc1cc2nc3c(=O)n(Cc4ccccc4)c(=O)[nH]c3nc2cc1N | 142% (active)
Cc1cc(NC(=O)CCN2CCN(Cc3ccccc3)CC2)ccc1Br | 0.6%
COC(=O)c1c(C)oc2ccc(N(C(=O)Oc3ccccc3)S(=O)(=O)c3ccccc3)cc12 | 1.53%
O=C(Oc1ccc(Br)cc1C(=S)N1CCOCC1)c1cccc([N+](=O)[O-])c1 | 5.11%
COC(=O)[C@H](C(C)C)N1CCc2nnn(Cc3ccc(C)cc3)c2-c2ccccc2S1(=O)=O | 0.49%
